From PubChem BioAssay AID488829 (NMMLSC, 2010)
The list shows a part of the results. Values without a mark were called inactive.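 The calls were made as follows: active = fluorescence change span, or the activity score built from it, above 25; inactive = the rest.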

Assay: autofluorescence of compounds in yeast s288c, dose response, artefact control for yeast TOR pathway GFP screen, primary hits, KU SAR, s288c parental (AID 488829)
Conditions: S. cerevisiae s288c parental, compound autofluorescence, flow cytometry, 3 h; at 33 µM; hits give high values

Compound	fluorescence change (span)
CN(C)CCCNc1nc(N)c([N+](=O)[O-])c(Nc2cccc(F)c2)n1	0.05
Cc1ccc(-c2nn(C(C)(C)C)c3ncnc(N)c23)cc1	0.41
